We go through ten molecules from PubChem BioAssay.

The structures appear in SMILES notation. A number with no mark means an inactive call.

A short description of this assay: probe aXIP binding to arrayed compounds – biochemical, NeuroSMM set, 635/667 nm fluorescence, primary screen (AID 1119).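 Also: probe is the protein aXip251-270 applied at 1 µg/mL to compound-printed slides; binding of probe to printed compounds measured as 667 nm fluorescence plus signal to noise.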 The note with it: small-molecule microarray, higher = more signal, called active from +8 up or from −8 down.
Take `O=C1NC(=O)C2C1C=CC(C(O)Cc1ccccc1)N2Nc1ccccn1` (stereo not given): the composite Z-score is -0.0126. As for `CC(CCC(=O)OC[C@H]1O[C@H](C#Cc2ccccc2)C=C[C@@H]1Oc1ccc(C)cc1)=NOC[C@@H](O)COCc1ccco1`, the composite Z-score is -0.142. Consider `CC1CC/C=C\[C@H]2OC34C=CCN(Cn5nnc6ccccc65)C(=O)[C@H]3N(CCO)C(=O)[C@@H]4C2C(=O)O1` (stereo not given in full), for which the composite Z-score is 1.12.

For the molecule `CCOC(=O)CCN1C(=O)[C@H]2[C@H]3[C@H](O)[C@H](O)CC(=NNC(=O)OCc4ccc(OC)cc4)[C@@H]3CC[C@H]2C1=O`, the composite Z-score was 0.101. In the case of `CCN1C(=O)[C@H]2[C@H]3[C@H](O)[C@H](O)CC(=NOC(C)CN4CCCCc5nc(C)c(C)cc54)[C@@H]3CC[C@H]2C1=O` (stereo not given in full), the composite Z-score was -0.467. As to `C#CCCCON=C1C[C@@H](O)[C@@H](O)[C@@H]2[C@@H]3C(=O)N(CCC(=O)OCC)C(=O)[C@@H]3CC[C@@H]12`, the composite Z-score is -0.521. For the molecule `CCN1C(=O)[C@H]2[C@H]3[C@H](O)[C@H](O)CC(=NO[C@@H]4O[C@H](CO)[C@@H](O)[C@H](O)[C@H]4O)[C@@H]3CC[C@H]2C1=O`, the composite Z-score was 0.103. As for `COCC1=C2[C@@H](CCc3ccccc3)OB(O)C[C@@H]2n2c(=O)n(-c3ccccc3)c(=O)n2C1`, the composite Z-score was -0.532. Consider `CN1C(=O)C2C=CC(C(O)c3ccc(Br)cc3)N(N(c3ccccc3)c3ccccc3)C2C1=O` (stereo not given), for which the composite Z-score was 0.49.

As for `CC(CCN1CCCCc2nc(C)c(C)cc21)=NOC(C)CN1CCCCc2nc(C)c(C)cc21` (stereo not given), the composite Z-score was 0.833.
